Test results reported in PubChem BioAssay AID1508633 (National Center for Advancing Translational Sciences (NCATS), 2021).
Inconclusive results are not listed. A number with no mark means an inactive call. Calls of active or inactive are those of the source. Calls follow the shape of the dose curve; as a rule, active = well fitted inhibition curve with a large enough effect; inconclusive = small, poorly fitted or top-dose-only effect; inactive = no such curve, though single readings can be large or run the other way. Where a SMILES comes first, the peptide text is derived from it. [ ]: non-standard residue; d: D form. The star is where a group is joined. Cbz = O=C(OCc1ccccc1)*; Nva = CCC[CH](N)C(=O)O

These molecules were tested on zebrafish ABCB5 (Abcb5) multidrug transporter (assay: qHTS for characterization and localization of zebrafish homologs of the human ABCB1 multidrug transporter: ABCB5 transfected cells). Conditions: CellTiter-Glo luminescence viability, 72 h; series mostly up to 46.1 µM; activity, negative = inhibition: at the top concentration.
Description: The zebrafish has emerged as a potential model to study the blood-brain barrier (BBB) given its similarities with mammalian systems. However, little information has been available with regard to homologous ATP-binding cassette transporters expressed at the zebrafish BBB. Two transporters that are highly expressed at the human BBB are P-glycoprotein (P-gp, encoded by the ABCB1 gene) and ABCG2 (encoded by the ABCG2 gene). In this study, we focus on characterization of P-gp homologs in the zebrafish, which has two genes that are homologous to human ABCB1 - abcb4 and abcb5. We generated stably-transfected cell lines to determine their substrate specificities. […] Zebrafish abcb4 also colocalized with claudin 5 expression in brain endothelial cells.
A high-throughput screen was performed as previously described on empty vector transfected cells, P-gp-overexpressing MDR-19 cells and cells transfected with full-length zebrafish abcb4 (ZF Abcb4) or abcb5 (ZF Abcb5). Briefly, cells were plated into 1536-well plates at a density of 500 cells/well in 5 uL media. P-gp substrate compounds (approximately 90) selected from our previous study were then added at varying concentrations using a 1536-head pin tool (Kalypsis, San Diego, CA) and plates were incubated at 37C in 5% CO2 for 72 h. CellTiter-Glo reagent (Promega) was dispensed into the wells, incubated for 5 min and luminescence was read on a ViewLux instrument (Perkin-Elmer).
Cytotoxic compounds were defined as those that yielded a curve class of -1.1, -1.2, -2.1, -2.2, -2.3, or -2.4, a maximum response of >50% and an AC50 of < 10 uM. All compounds from screening analysis were tested in Vector (empty vector control), MDR-19 (P-gp overexpressing), zebrafish abcb4 (ZF Abcb4) and abcb5 (ZF Abcb5) expression cell lines.
1. Tobie D Lee, Olivia W Lee, Kyle R Brimacombe, Lu Chen, Rajarshi Guha, Sabrina Lusvarghi, Bethilehem G Tebase, Carleen Klumpp-Thomas, Robert W Robey, Suresh V Ambudkar, Min Shen, Michael M Gottesman, Matthew D Hall. A High-Throughput Screen of a Library of Therapeutics Identifies Cytotoxic Substrates of P-glycoprotein. Mol Pharmacol. 2019, Nov;96(5):629-640.

| Compound | Potency | activity, negative = inhibition |
| --- | --- | --- |
| CCn1nnc2c(N3CCOCC3)nc(-c3ccc(NC(=O)Nc4ccc(C(=O)N5CCN(C)CC5)cc4)cc3)nc21 | 1.87 µM (active) |  |
| Oc1ccc(-c2ccc(-c3cc(Nc4cccc(CNC5CC5)c4)n[nH]3)cc2)c(O)c1 | 5.26 µM (active) |  |
| CCC(C)C(=O)OC1CC(O)C23C4OCC5(C(O)CC2C1(C)C(O)O4)C3C(=O)C(O)C1(C)C(O)(c2ccoc2)CC2OC251 (stereo not given) |  | 4.67% [at 15.2 µM] |
| Cc1[nH]c2ccccc2c1CCNCc1ccc(/C=C/C(=O)NO)cc1 | 0.59 µM (active) |  |
| CC(=O)C1(O)Cc2c(O)c3c(c(O)c2C(OC2CC(N)C(O)C(C)O2)C1)C(=O)c1c(O)cccc1C3=O (stereo not given) | 0.059 µM (active) |  |
| NC(=O)Nc1cc(-c2cccc(F)c2)sc1C(=O)N[C@H]1CCCNC1 | 0.662 µM (active) |  |
| COCCn1c2c([n+](Cc3cnccn3)c1C)C(=O)c1ccccc1C2=O | 0.0935 µM (active) |  |
| CN(C)c1ccc(C(=C2C=CC(=[N+](C)C)C=C2)c2ccc(N(C)C)cc2)cc1 | 0.935 µM (active) |  |
| Cc1cc(N)c2ccccc2[n+]1CCCCCCCCCC[n+]1c(C)cc(N)c2ccccc21 | 8.33 µM (active) |  |
| NC(=O)Nc1cc(-c2ccc(CN3CCOCC3)c(F)c2)sc1C(=O)N[C@H]1CCCNC1 | 1.48 µM (active) |  |
| CCc1cccc(CC)c1NC(=O)N1Cc2[nH]nc(NC(=O)c3ccc(N4CCN(C)CC4)cc3)c2C1 |  | -1.82% |
| C=CCNC1=C2CC(C)CC(OC)C(O)C(C)/C=C(\C)C(OC(N)=O)C(OC)/C=C/C=C(\C)C(=O)NC(=CC1=O)C2=O (stereo not given) | 11.8 µM (active) |  |
| CC[n+]1c(-c2ccccc2)c2cc(N)ccc2c2ccc(N)cc21 | 11.8 µM (active) |  |
| CCCC(C=O)NC(=O)C(CC(C)C)NC(=O)C(CC(C)C)NC(=O)OCc1ccccc1 (stereo not drawn) (Cbz-Leu-Leu-[Nva]-aldehyde; configuration not given here) | 1.87 µM (active) |  |
| CC(=O)O[C@@H]1C[C@H](O)[C@@]23CO[C@@H](O)C1(C)[C@@H]2C[C@@H](O)[C@]1(C)[C@@H]3C(=O)[C@H](OC(C)=O)[C@@]2(C)[C@H](c3ccoc3)C[C@H]3O[C@]321 | 1.05 µM (active) |  |
| C[C@@H]1O[C@@H](O[C@H]2[C@@H](OC(=O)[C@]34CCC(C)(C)CC3C3=CCC5[C@@]6(C)C[C@H](O)[C@H](O[C@@H]7O[C@H](CO)[C@@H](O)[C@H](O)[C@H]7O[C@@H]7OC[C@@H](O)[C@H](O)[C@H]7O)[C@@](C)(C(=O)O)C6CC[C@@]5(C)[C@]3(C)CC4)OC[C@H](O)[C@@H]2O)[C@H](O)[C@H](O)[C@H]1O[C@@H]1OC[C@@H](O)[C@H](O)[C@H]1O (stereo not given in full) |  | -6.88% [at 8.96 µM] |
| Cc1ccc(C(=O)N(CCCN)C(c2nc3cc(Cl)ccc3c(=O)n2Cc2ccccc2)C(C)C)cc1 (stereo not given) | 23.5 µM (active) |  |
| CCS(=O)(=O)c1cccc(-c2cc(C(=O)NC3CCN(C)CC3)c(C)c3[nH]c4ncc(C)cc4c23)c1 |  | -11.8% |
| CC(=O)OC1C(=O)C2(C)C(O)CC3OCC3(OC(C)=O)C2C(OC(=O)c2ccccc2)C2(O)CC(OC(=O)C(O)C(NC(=O)c3ccccc3)c3ccccc3)C(C)=C1C2(C)C (stereo not given) |  | -31.9% |
| Cc1ccc(C(=O)N(CCCN)[C@@H](c2oc3cc(Cl)ccc3c(=O)c2Cc2ccccc2)C(C)C)cc1 | 23.5 µM (active) |  |

| Compound | Potency | activity, negative = inhibition |
| --- | --- | --- |
| C/C=C1/NC(=O)C2CSSCCC=CC(CC(=O)NC(C(C)C)C(=O)N2)OC(=O)C(C(C)C)NC1=O (stereo not given) | 2.09 µM (active) |  |
| C=CCn1c(=O)c2cnc(Nc3ccc(N4CCN(C)CC4)cc3)nc2n1-c1cccc(C(C)(C)O)n1 | 2.35 µM (active) |  |
| C=C1CO[C@@]2(O[C@H]3CC4C5CC=C6C[C@@H](O)C[C@@H](O[C@@H]7OC[C@H](O)[C@H](O[C@@H]8OC[C@@H](O)[C@H](O)[C@H]8O)[C@H]7O[C@@H]7O[C@@H](C)[C@H](OC(C)=O)[C@@H](OC(C)=O)[C@H]7OC(C)=O)[C@]6(C)C5CC[C@]4(C)[C@@H]3[C@@H]2C)[C@@H](O)[C@H]1OC1OC(C)C(O)C(O)C1O (stereo not given in full) |  | 3.83% [at 8.96 µM] |
| C#Cc1cccc(Nc2ncnc3cc(OC)c(OCCCCCCC(=O)NO)cc23)c1 | 8.33 µM (active) |  |
| CN(C)C1CCN(C(=O)c2ccc(NC(=O)Nc3nc(N4CCOCC4)nc(N4CCOCC4)n3)cc2)CC1 | 4.69 µM (active) |  |
| CN(C)C/C=C/C(=O)Nc1cccc(C(=O)Nc2ccc(Nc3nccc(-c4cccnc4)n3)cc2)c1 | 14.8 µM (active) |  |
| CC[C@@]1([C@@H]2O[C@@H]([C@H]3O[C@@](O)(CO)[C@H](C)C[C@@H]3C)C[C@@H]2C)CC[C@H]([C@]2(C)CC[C@]3(C[C@H](O)[C@@H](C)[C@@H]([C@@H](C)[C@@H](OC)[C@H](C)C(=O)O)O3)O2)O1 | 2.64 µM (active) |  |
| CC[C@@H]1C(=O)N(C)c2cnc(Nc3ccc(C(=O)NC4CCC(N5CCN(CC6CC6)CC5)CC4)cc3OC)nc2N1C(C)C (stereo not given in full) | 1.32 µM (active) |  |
| CC(C)C[C@@H](C=O)NC(=O)[C@H](CC(C)C)NC(=O)[C@H](CC(C)C)NC(=O)OCc1ccccc1 (Cbz-Leu-Leu-Leu-aldehyde) | 1.18 µM (active) |  |
| CN(C)C1CCN(C(=O)c2ccc(NC(=O)Nc3ccc(-c4nc(N5CCOCC5)nc(N5CCOCC5)n4)cc3)cc2)CC1 | 7.43 µM (active) |  |
| COC[C@H](NC(=O)c1cnc(C)s1)C(=O)N[C@@H](COC)C(=O)N[C@@H](Cc1ccccc1)C(=O)[C@@]1(C)CO1 | 0.166 µM (active) |  |
| CC[C@@H]1C(=O)N(C)c2cnc(Nc3ccc(C(=O)NC4CCN(C)CC4)cc3OC)nc2N1C1CCCC1 | 1.32 µM (active) |  |
| CCCCc1nc2cc(C=CC(=O)NO)ccc2n1CCN(CC)CC | 7.43 µM (active) |  |
| COc1cc2c(NC3CCN(C(C)C)CC3)nc(N3CCCN(C)CC3)nc2cc1OCCCN1CCCC1 |  | -16.3% |
| CC(NCc1ccc2c(c1)nc(NC(=O)c1ccc(-c3cn[nH]c3)s1)n2CC(C)(C)O)C(C)(C)C (stereo not given) | 3.72 µM (active) |  |
| CCN(CCCO)CCCOc1ccc2c(Nc3cc(CC(=O)Nc4cccc(F)c4)[nH]n3)ncnc2c1 |  | -2.49% |
| COc1cc(C(=O)NC2CCN(C)CC2)ccc1Nc1ncc2c(n1)N(C1CCCC1)CC(F)(F)C(=O)N2C | 1.18 µM (active) |  |
| CC(C)C[C@H](NC(=O)[C@H](CCc1ccccc1)NC(=O)CN1CCOCC1)C(=O)N[C@@H](Cc1ccccc1)C(=O)N[C@@H](CC(C)C)C(=O)[C@@]1(C)CO1 | 0.166 µM (active) |  |
| CCN(CC)Cc1ccc(C(=O)N(CCc2ccccc2OC)[C@@H]2CCNC2)cc1 |  | 2.08% |
| N=C(N)c1ccc(OCCCCCOc2ccc(C(=N)N)cc2)cc1 | 13.2 µM (active) |  |
